Screening data deposited in PubChem BioAssay by National Center for Advancing Translational Sciences (NCATS).
The list is not random: actives were taken first. Their share in the collection is about 21%.
NS1 inh: influenza NS1 inhibition. 270,000 tested, 0.4% active. AID 2326. Potency, µM (titrated, usually from 46.1 µM); calls by dose curve; note: actives are rising curves; nearly all actives have a fitted effect of over 50% in size
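Growth recovery, yeast-based: influenza A NS1 expressed in S. cerevisiae causes slow growth, and suppressors are detected by OD600. The parent strain without NS1 is used as positive control.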
Shiga toxin inh: Shiga toxin inhibition; Vero cells, Shiga toxin protein synthesis inhibition reporter; inhibition, % at 38.7 µM; 290,000 tested, 9.2% active; AID 2315; in the data active = inhibition mostly above about 28%, no sharp cut-off; inactive = mostly below about 43%
CHX counter: counter-screen for Shiga toxin inhibitors: cycloheximide protein synthesis inhibition; 300,000 tested, 12% active; max response, %; cell reporter, cycloheximide protein synthesis inhibition counterscreen; AID 2314; in the data active = max response mostly above about 13%, no sharp cut-off; inactive = mostly below about 14%; note: read at 38.3 µM for the half of the compounds with a filed dose
Pf growth 96h: inhibits malaria parasite growth, 96 h; AID 504834; P. falciparum luciferase reporter growth, 96 h; 320,000 tested, 6.9% active; Potency, µM (titrated, usually from 28.7 µM), usual class: inhibitors
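P. falciparum expressing integrated firefly luciferase grown in erythrocytes (2% hematocrit, 0.05% parasitemia final) with compounds for 96 hours at 37 C, 5% CO2. Growth inhibition read as loss of luminescence after adding luciferase detection reagent.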
SARS PLP yeast: inhibitors of SARS-CoV papain-like protease in yeast; Potency, µM (titrated, usually from 32.9 µM), usual class: activators; 330,000 tested, 0.19% active; S. cerevisiae expressing SARS-CoV PLpro, growth rescue; calls by dose curve; note: nearly all actives have a fitted effect of over 55% in size
Pf growth 48h: P. falciparum growth inhibition at 48 hours (one generation); P. falciparum luciferase growth in erythrocytes, 48 h; Potency, µM (doses to about 28.7 µM), most hits filed as inhibitors; 310,000 tested, 5.9% active; AID 504832
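Luciferase-expressing parasites in RBCs, 2% Hct / 0.1% parasitemia final; RPMI 1640 + 0.5% Albumax; 37 C, 5% CO2, one generation; luminescence read-out, lower signal = inhibition.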
Large screens that a line does not name were inactive. Unless noted, calls come from the whole dose curve; as a rule, active = well fitted inhibition curve with a large enough effect; inconclusive = small, poorly fitted or top-dose-only effect, or another doubt; inactive = no such curve, though single readings can be large or run the other way.

Cc1ccc(N(CC(=O)Nc2ccc3c(c2)OCCO3)S(=O)(=O)c2c(C)n[nH]c2C)cc1	Pf growth 96h inconclusive, Pf growth 48h inconclusive
CSc1ccccc1OCc1cc(C(=O)N2CCN(C3CCCC3)C(=O)C2)no1	Shiga toxin inh 41, CHX counter 54, Pf growth 96h inconclusive, Pf growth 48h inconclusive
Cc1ccc(Cl)cc1NC(=O)Cn1cc2c(n1)CCCC2	Pf growth 96h 2.1µM (no result: Pf growth 48h)
COC(=O)[C@]1(Cc2ccccc2)N[C@H](c2ccc(-c3ccc(F)cc3)cc2)[C@@H]2C(=O)N(C)C(=O)[C@@H]21	Pf growth 96h 13µM, Pf growth 48h inconclusive (no result: NS1 inh, Shiga toxin inh, CHX counter)
CC(C)C(=O)N1CCN(c2ccc(NC(=S)NC(=O)c3cc4ccccc4o3)cc2)CC1	Shiga toxin inh 75.5, CHX counter 33.4, Pf growth 96h 5.22µM
CCOc1cc(CNC(C)(C)C)ccc1OCC(=O)Nc1cccc(C(F)(F)F)c1	Pf growth 48h 6.6µM
COc1ccc(/C=N/NC(=O)Cc2cc(OC)c(OC)cc2[N+](=O)[O-])cc1	none
O=C(NCc1ccccc1)c1noc2c1CCCCC2	Shiga toxin inh 83.6, CHX counter 45.6, Pf growth 96h 9.28µM
CCCN1C(=O)c2ccccc2NC1c1ccc(Br)cc1 (configuration not stated)	Pf growth 48h inconclusive
CCc1nc(=O)c(-c2ccccc2)c(C)n1-c1ccccc1	none
CCOc1ccccc1NC(=O)CSc1nc(=O)n(CCCN2CCOCC2)c2c1CCCC2	Pf growth 96h inconclusive, Pf growth 48h inconclusive (no result: NS1 inh, Shiga toxin inh, CHX counter)
C/C(=N\Nc1cc(Cl)nc(C)n1)c1ccc(Cl)c(Cl)c1	Pf growth 48h inconclusive
O=C(Nc1ccc(NC(=O)c2cc3ccccc3o2)cc1)c1ccco1	none
CN(C#N)c1nccc(-c2cccs2)n1	Pf growth 48h inconclusive (no result: NS1 inh)
O=C(NC(=S)Nc1ccc(Cl)cn1)C(c1ccccc1)c1ccccc1	Pf growth 48h inconclusive
O=C(CCNC(=O)c1ccc(Br)cc1)NNC(=O)C1COc2ccccc2O1 (configuration not stated)	none (no result: NS1 inh, Shiga toxin inh, CHX counter)
CC1CCN(c2ccc(NC(=S)NC(=O)c3ccco3)cc2)CC1	Shiga toxin inh 72.3, CHX counter 19.0, Pf growth 96h inconclusive, Pf growth 48h inconclusive
C/C(CC(=O)Nc1ccc(N(C)C)cc1)=N\NC(=O)c1ccc(C(C)(C)C)cc1	Pf growth 96h 4.1µM
Cc1cc2c(s1)c1cnn(Cc3ccc(Cl)cc3)c(=O)c1n2C	none (no result: NS1 inh, Pf growth 96h, SARS PLP yeast, Pf growth 48h)
COc1ccc(Nc2nnc(-c3ccccc3)c3ccccc23)cc1C(=O)N1CCCCC1	Pf growth 96h 1.17µM, Pf growth 48h 9.28µM
Cc1ccc2cc3cc(C(=O)NC4CC4)oc3nc2c1	CHX counter 26, Pf growth 96h inconclusive
CC(=O)c1cc(CC(=O)N2CCc3c([nH]c4ccccc34)C2c2ccccn2)cs1 (configuration not stated)	Pf growth 96h inconclusive, Pf growth 48h inconclusive
Cc1nc(SCC(=O)OCc2ccccc2)c2c(=O)n(C)c(=O)n(C)c2n1	Pf growth 96h inconclusive, SARS PLP yeast inconclusive, Pf growth 48h 7.38µM
CCN1C(=O)/C(=C2/C=Cc3cc(C)ccc3N2CC)N(C)C1=S	Pf growth 96h 8.3µM, Pf growth 48h inconclusive
CC1CCc2c(sc3nc(CN4CCOCC4)nc(NS(=O)(=O)c4cccc([N+](=O)[O-])c4)c23)C1 (configuration not stated)	Pf growth 96h 13µM (no result: Pf growth 48h)
CC1(C)OC(=CC=Nc2ccc(Cl)cc2)OC1(C)C	Pf growth 96h inconclusive, Pf growth 48h inconclusive
Clc1ccc(-c2ccc(CNCc3ccccn3)o2)cc1	Shiga toxin inh 24, CHX counter 21
CCSc1nnc(NC(=O)CSc2nc3c(c(=O)n2CC)SC(C)C3)s1 (configuration not stated)	Pf growth 48h inconclusive
COc1cc(C(=O)NC(=S)Nc2ccc3c(c2)C(=O)N(C)C3=O)cc(OC)c1OC	none
O=C1C2C3c4ccccc4C(c4ccccc43)C2C(=O)N1Cc1ccco1 (configuration not stated)	none
O=C(CCC1CCCN(C(=O)c2ccoc2)C1)NCc1ccc(F)c(F)c1 (configuration not stated)	none
Cc1ccn2c(CN(C)CCn3nc(C)cc3C)c(C(=O)N3CCCCCC3)nc2c1	Pf growth 48h inconclusive
CN1N=C2c3ccccc3CCC2C1c1ccc(F)cc1 (configuration not stated)	Shiga toxin inh 86.5, CHX counter 75.8, Pf growth 96h 1.65µM, Pf growth 48h 1.31µM
COc1cc(/C=C/C(=O)NC(C)C2CC3CCC2C3)cc(OC)c1OC (configuration not stated)	Shiga toxin inh 101, CHX counter 19, Pf growth 96h inconclusive, Pf growth 48h inconclusive
O=C(Nc1nccs1)c1cc2sccc2n1Cc1ccc(Cl)cc1	Pf growth 96h inconclusive (no result: Pf growth 48h)
Nc1nnc(SCCCC(=O)c2ccccc2)s1	CHX counter 23
CCOC(=O)Cc1csc(NC(=O)CSc2nccn2C)n1	none
NCCCn1c(C(=O)c2cc(Cl)c(N)c(Cl)c2)c2ccc([N+](=O)[O-])cc2[n+]1[O-]	Pf growth 96h inconclusive, Pf growth 48h 11.7µM (no result: NS1 inh, Shiga toxin inh, CHX counter)
O=C(COC(=O)c1cccc(S(=O)(=O)N2CCCC2)c1)NCc1ccccc1	Pf growth 96h inconclusive (no result: NS1 inh)
COc1ccc(NC(=S)Nc2cc(C)[nH]n2)cc1Cl	Shiga toxin inh 90, CHX counter 45
O=c1c2c3c(sc2[nH]c(=S)n1Cc1ccco1)CCC3	none
COc1ccc(CC(=O)NCc2cccs2)cc1OC	Pf growth 96h inconclusive (no result: Pf growth 48h)
CC1CN(c2nc3ccccc3nc2C(C#N)C(=O)OC2CCCCC2)CC(C)O1 (configuration not stated)	Pf growth 96h inconclusive, Pf growth 48h 2.1µM
COc1ccc(C2(O)C(=O)Nc3ccc(C)cc32)cc1OC (configuration not stated)	Pf growth 96h inconclusive
CCOc1ccc(-n2nc3ccc(NC(=O)c4ccc5c(c4)OCCO5)cc3n2)cc1	none
Cc1cc(C)c2c(=O)n(-c3ccccc3)[nH]c2n1	Shiga toxin inh 88, CHX counter 51 (no result: Pf growth 96h)
COc1ccccc1Nc1nc(NCC2CCCO2)c2ccccc2n1 (configuration not stated)	Pf growth 96h 1.04µM, Pf growth 48h inconclusive
S=C1Nc2ccccc2Sc2ccc(Cl)cc21	Pf growth 96h inconclusive, Pf growth 48h inconclusive
Cc1nonc1NC(=O)CSc1ccccn1	none
O=C(NC1CC1)C1=C[C@H](C2CCCCC2)C[C@H](OCc2ccc(CO)cc2)O1	Shiga toxin inh 35.3, CHX counter 12.7
C/C(Cn1nc([N+](=O)[O-])cc1C)=N\NC(=O)COc1c(Cl)cc(Cl)cc1Cl	none
Fc1ccc(Nc2nc(-c3ccncc3)cs2)cc1	Shiga toxin inh 80, CHX counter 39
CN(C)C(=O)n1nnnc1Cc1ccc(-c2ccccc2)cc1	none (no result: NS1 inh, Pf growth 96h, SARS PLP yeast, Pf growth 48h)
O=[N+]([O-])c1ccc2c(OCc3nnc(-c4ccccc4Br)o3)ncnc2c1	Pf growth 96h 9.28µM, Pf growth 48h inconclusive
Cc1nc2scc(-c3ccc(C(C)C)cc3)c2c(=O)n1N	none (no result: NS1 inh)
COC(=O)c1ccc(N2CCN(C)CC2)c(NC(=O)COc2ccccc2)c1	Pf growth 48h inconclusive
O=S(=O)(/N=C(/Nc1cccc2ccccc12)c1ccccc1)c1ccc(Br)cc1	Pf growth 96h 4.1µM, SARS PLP yeast inconclusive
COc1ccccc1C(=O)OCC(=O)NC(=O)NC1CCCCC1	none (no result: NS1 inh, Shiga toxin inh, CHX counter)
